# Screening results as filed in PubChem BioAssay.
# Compounds with a hit are over-represented: about 1.8% of the library has one in this group of screens.
# ABCB6 inh 2: ABCB6 transporter inhibitors, primary screen, K562-ABCB6 cells, flow cytometry, MLPCN library | ATP-binding cassette sub-family B member 6 (Homo sapiens), Q9NP58 | K562-ABCB6 porphyrin accumulation, 1 h; hits give low values | fluorescence ratio to DMSO, % at 10 µM | 360,000 compounds, 0.19% hits | AID 602162, 2011;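 active means fluorescence ratio to DMSO below 75%, the collection mean minus 3 SD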;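 further: signal is porphyrin accumulated inside mitochondria; 100% equals median channel fluorescence of DMSO control wells; lower ratio means ABCB6 inhibition with less porphyrin fluorescence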
# Target sequence (Q9NP58 whole entry, looked up): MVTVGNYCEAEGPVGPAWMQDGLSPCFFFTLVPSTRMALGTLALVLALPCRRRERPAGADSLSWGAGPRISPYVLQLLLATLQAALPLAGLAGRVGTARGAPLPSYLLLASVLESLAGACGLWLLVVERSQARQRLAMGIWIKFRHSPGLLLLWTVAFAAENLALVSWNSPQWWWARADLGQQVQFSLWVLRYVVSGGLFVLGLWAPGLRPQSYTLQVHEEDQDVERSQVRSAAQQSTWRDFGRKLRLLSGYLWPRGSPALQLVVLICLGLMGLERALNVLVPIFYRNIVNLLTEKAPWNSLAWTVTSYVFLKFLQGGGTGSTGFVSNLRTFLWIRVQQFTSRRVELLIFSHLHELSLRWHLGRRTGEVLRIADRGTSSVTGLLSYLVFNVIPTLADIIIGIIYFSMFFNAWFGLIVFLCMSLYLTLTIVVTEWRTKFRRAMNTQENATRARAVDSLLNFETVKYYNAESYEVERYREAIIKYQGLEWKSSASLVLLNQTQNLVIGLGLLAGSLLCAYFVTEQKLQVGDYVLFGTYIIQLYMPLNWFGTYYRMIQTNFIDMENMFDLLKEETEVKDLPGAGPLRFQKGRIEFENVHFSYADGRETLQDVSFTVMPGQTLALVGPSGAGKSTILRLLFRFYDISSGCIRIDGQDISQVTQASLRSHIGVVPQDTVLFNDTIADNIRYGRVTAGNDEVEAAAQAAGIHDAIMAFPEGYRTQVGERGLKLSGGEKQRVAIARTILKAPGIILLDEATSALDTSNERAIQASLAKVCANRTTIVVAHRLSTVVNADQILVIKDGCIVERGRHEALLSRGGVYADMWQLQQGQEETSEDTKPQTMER
# GSIS activator: GLuc luminescence reporter in INS-1E cells, primary screen for activators of glucose-dependent secretion of insulin. INS-1E GLuc reporter insulin secretion, 2-3 h. activation, % at 16.6 µM. 370,000 compounds, 0.61% hits. AID 743287, 2014;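 active means lowest replicate activation of at least 40%, so every replicate reaches that level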;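 further: 0% = median of neutral control wells and 100% = median of IBMX positive control wells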
# hiPSC survival: enhancers of single-cell hiPSC survival, primary screen, ATPlite luminescence; 360,000 compounds, 0.044% hits; AID 602274, 2012; 100% = ROCK inhibitor wells, 0% = DMSO; survival enhancement, % at 20 µM; in the data active means survival enhancement above about 18%;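 further: cells exposed to compounds for 16 hours before the ATP read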
# CendR NRP1 mod: modulators of CendR peptide binding to NRP-1, primary screen, biochemical, fluorescence polarization, uHTS | Neuropilin-1 (Homo sapiens), O14786 | FAM-RPARPAR peptide binding to NRP-1 | inhibition, % at 25 µM | 360,000 compounds, 0.85% hits | AID 602438, 2012;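 active means inhibition or corrected inhibition above about 18%, plus a signal ratio from 0.5 to 1.5, limit read from the data, passing the limit was not always enough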
# ARNT TACC3 PPI: disruptors of ARNT/TACC3 protein interaction, primary screen, biochemical, AlphaScreen, single concentration | Transforming acidic coiled-coil-containing protein 3 (Homo sapiens), Q9Y6A5 | AlphaScreen His-ARNT PAS-B/GST-TACC3 binding, luminescence; TACC3 fragment carries E629A point mutation | inhibition, % at 9.99 µM | 390,000 compounds, 0.66% hits | AID 623870, 2012;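 active means mean inhibition of replicates at least 50% and at least half of replicates each reaching 50%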;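 further: 0% = complete ARNT plus TACC3 wells and 100% = ARNT alone without TACC3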
# Numbers without * were called inactive; x = no result given.
SMILES,ABCB6 inh 2,GSIS activator,hiPSC survival,CendR NRP1 mod,ARNT TACC3 PPI
Nc1nc(N)c2cc(Sc3ccc(Cl)cc3)ccc2n1,98,187*,1,-5,x
CC(=O)N1C[C@@H]2C(c3ccc(Br)cc3)[C@H](C1)N2Cc1ccc(F)cc1 (some centres undefined),x,2,x,x,x
NNC(=O)CSc1cccc2cccnc12,99,29,1,-12,48*
NC(=O)C1CCN(c2nc(-c3ccccc3F)cs2)CC1,101,-3,-3,25*,5
C[C@@H]1CN([C@H](C)CO)C(=O)Cc2cc(NC(=O)Nc3cccc4ccccc34)ccc2O[C@H]1CN(C)C(=O)Nc1ccc(F)cc1,x,-1,x,x,0
COCCCNC(=O)[C@@]1(Cc2ccccc2N=[N+]=[N-])N=C(c2ccc(OCCCO)cc2)O[C@H]1c1ccccc1N=[N+]=[N-],x,x,x,x,7
CCO[C@@H]1OC(C(=O)NC2CC2)=C[C@H](C(C)(C)C)[C@H]1CCCO,94,2,-2,23*,4
CCn1c(=O)[nH]c(=O)c2c(N)c(C(=O)c3cc(F)ccc3F)sc21,96,55*,1,-9,11
O=C(c1ccc2c(c1)OCO2)N1CC2(C1)[C@@H](c1ccccc1)[C@@H](CO)N2C(=O)C1CCC1,x,11,x,x,x
O=S(=O)(c1ccccc1)N1C[C@@H]2N[C@H](C1)C2c1ccc(-c2ccc(F)cc2)cc1 (some centres undefined),x,5,x,x,x
O=C(NC[C@@H]1[C@H](c2ccccc2)[C@@H](CO)N1C(=O)Cc1cccnc1)C1CCC1,x,0,x,x,1
CC(C)CC#Cc1ccc2c(c1)O[C@@H](CN(C)Cc1ccccn1)[C@H](C)CN([C@H](C)CO)S2(=O)=O,x,-17,x,x,0
Nc1cc(C(=O)O)c(N)c2c1C(=O)c1ccccc1C2=O,98,x,0,57*,55*
Cn1c(=NC(=O)c2ccccc2[N+](=O)[O-])sc2cc(S(C)(=O)=O)ccc21,102,87*,-1,-8,-1
O=C(N/N=C/c1ccccc1)c1cc[n+]([O-])cc1,93,18,1,-3,5
O=C1C=C(NCCc2cc(Br)c(O)c(Br)c2)C(=O)c2ncccc21,101,-52,-3,42*,64*
O=C(Nc1nnc(SCc2ccc(F)cc2)s1)C1=COCCO1,95,1,1,-2,-2
CCOC(=O)C1=C(COC(=O)/C=C/c2ccc(OCC)c(OC)c2)NC(=O)NC1C (centres undefined),97,90*,0,1,2
O=C(C[C@H]1CC[C@H]2[C@@H](COC[C@@H](O)CN2Cc2cccc(C(F)(F)F)c2)O1)NCc1ccc(F)cc1,x,-7,x,x,-4
C[C@H]1CC(=O)N[C@@H](c2ccccc2)C/C=C\C[C@H](c2ccccc2)NC1=O,x,5,x,x,x
COc1cc(C(=O)O)nc2ccccc12,x,x,-2,1,58*
CCOC(=O)c1ccc(NC(=O)c2ccccc2)cc1,98,4,-1,23*,-1
COc1cc(/C=N/NC(=O)c2cccc([N+](=O)[O-])c2)cc(OC)c1O,98,6,3,1,3
COc1ccc(C#Cc2ccc3c(c2)O[C@@H](CN(C)C(C)=O)[C@H](C)CN([C@@H](C)CO)S3(=O)=O)cc1,x,0,x,x,3
CCOC(=O)Cn1c(=NC(=O)CN2C(=O)CCC2=O)sc2cc(S(N)(=O)=O)ccc21,98,3,1,14,-5
SMILES,ABCB6 inh 2,GSIS activator,hiPSC survival,CendR NRP1 mod,ARNT TACC3 PPI
O=C(NCC[C@@H]1CC[C@H](NS(=O)(=O)c2cccc(F)c2)[C@@H](CO)O1)c1cnccn1,x,0,x,x,-27
CC(C)N1CCC(n2nccc2NC(=O)c2ccc3c(c2)OCO3)CC1,99,6,1,16,-9
CC(C)NC(=O)N(C)C[C@H]1OCCCC[C@H](C)Oc2ccc(NC(=O)c3ccncc3)cc2C(=O)N([C@H](C)CO)C[C@@H]1C,x,22,x,x,1
C[C@@H]1CN([C@H](C)CO)C(=O)Cc2cc(NC(=O)Nc3ccccc3)ccc2O[C@H]1CN(C)C(=O)Nc1ccccc1,x,11,x,x,11
Cn1c(SCC(=O)N/N=C/c2ccncc2)nc2ccccc21,101,0,0,2,-3
C#CCOCCOCCOCCNc1nc(N2CCN(C(=O)[C@H](CCCCN)n3cc(CN)nn3)CC2)nc(N2CCN(C(=O)[C@H](CCCCN)n3cc(CN)nn3)CC2)n1,95,5,-1,32*,14
CCOC(=O)Cn1c(=NC(=O)c2cccs2)sc2cc(C(=O)OC)ccc21,93,90*,1,-9,-1
COCCN=c1scc(-c2cccs2)n1/N=C(\C)c1ccco1,109,-38,-2,-6,46*
Cc1noc(C)c1CCC(=O)NC1CCCN(Cc2ccc(Cl)cc2)C1 (centres undefined),110,-12,0,3,46*
CC(C)Cc1ccc(C(C)C(=O)Nc2ccc(O)cc2)cc1 (centres undefined),87,-12,-3,38*,0
Cc1ccc(CN(C)C[C@@H]2OCc3cn(nn3)CCCC(=O)N([C@@H](C)CO)C[C@H]2C)cc1,x,0,x,x,x
Cc1cc(=O)[nH]c(SCC(=O)c2ccccc2)c1C#N,114,43*,4,-16,-8
Cc1ccc(S(=O)(=O)/N=C2\CN(C)C(=O)N2C)cc1,99,45*,0,6,-5
CN1[C@@H]2c3ccc(-c4ccccc4)c(=O)n3C[C@@H]2[C@@H](CO)[C@@H]1C(=O)Nc1ccccc1,x,2,x,x,8
O=C1c2ccccc2C(=O)c2c1ccc(O)c2O,103,x,0,83*,15
COc1cccc(-c2nnn(CC(=O)O)n2)c1,97,76*,2,1,7
COc1ccc(S(=O)(=O)N(C)C[C@@H]2Oc3ccc(NS(=O)(=O)c4ccc(F)cc4)cc3CC(=O)N([C@@H](C)CO)C[C@H]2C)cc1,x,-2,x,x,x
CC(Sc1nnnn1-c1ccccc1)C(=O)NC1CCCC1 (centres undefined),101,-11,1,17,-1
CCN1C(=O)/C(=C\c2cn(-c3ccccc3)nc2-c2cccnc2)SC1=S,103,-11,0,36*,-2
COc1ccc(CCN2C(=O)C=CC2=O)cc1OC,94,205*,-2,0,-6
Cc1ccccc1NC(=O)C1c2ccccc2Oc2ccccc21,101,-3,0,-6,-20
CN1C(=O)c2cc(NC(=O)Cc3cccs3)ccc2OC[C@@H]2O[C@@H](CC(=O)O)CC[C@H]21,x,-3,x,x,14
COc1ccc(CN2C(=O)CCC2(C)c2nnnn2-c2c(C)cccc2C)cc1 (centres undefined),102,21,0,23*,x
COc1ccc(Cc2nc(-c3ccc(-n4cccc4)cc3)no2)cc1OC,94,56*,0,-2,x
